Test results as given in PubChem BioAssay (NCI).
The panel holds about 83,000 compounds, 20% with a hit somewhere; the sample as a whole holds those more often.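 Negative percent growth values reflect cell death: -40 means 40% of the cells present at the start died, and -100 means all died.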 Unmarked numbers belong to inactive results. The source made the active and inactive calls. The calls were made as follows: active = growth percent below 10; inactive = the rest.

Legend:
Assay in all cases: NCI-60 one-dose screen, 48 h (100 = growth as untreated, 0 = no growth, -100 = all killed)
Details in all cases: 10 µM unless noted
T-47D breast = test system: T-47D breast
SW-620 colon = test system: SW-620 colon
MCF7 breast = test system: MCF7 breast
HCT-116 colon = test system: HCT-116 colon
HCC-2998 colon = test system: HCC-2998 colon
KM12 colon = test system: KM12 colon
MDA-MB-435 melanoma = test system: MDA-MB-435 melanoma
BT-549 breast = test system: BT-549 breast

SMILES	growth (T-47D breast) [%]	growth (SW-620 colon)	growth (MCF7 breast)	growth (HCT-116 colon)	growth (HCC-2998 colon)	growth (KM12 colon)	growth (MDA-MB-435 melanoma)	growth (BT-549 breast)
Clc1ccccc1-c1nc2ccccc2[nH]1	89.3	94.6%	82.8%	78.6%	70.9%	97.5%	–	–
C/C(=C\c1ccc(OCC(=O)O)c(Cl)c1Cl)[N+](=O)[O-]	100	114%	103%	109%	97.1%	104%	106%	–
COc1ccc(C2=CC(c3cc(OC)c(OC)c(OC)c3)NC(=O)N2)cc1OC (centres undefined)	–	17.3%	15%	13.4%	18.7%	-26.8% (active)	7.31% (active)	8.72% (active)
O=C(O)c1cn(C2CC2)c2cc(N3CCN(C(=O)/C=C/c4ccc(Cl)cc4)CC3)c(F)cc2c1=O	–	102%	89%	74.8%	90.4%	82.7%	82.5%	50.1%
COc1ccc(C(=O)N2NC(=O)/C(=C/c3cn(-c4ccccc4)nc3-c3ccccc3)N=C2c2ccccc2)cc1	–	109%	98.9%	95.2%	107%	99.1%	92.2%	106%
Cc1cc(N/N=C/c2nc(-c3ccc(Br)cc3)oc2C)c2cc(Cl)ccc2n1	–	-8.11% (active)	-55% (active)	-16.5% (active)	96.1%	84%	16.8%	98.1%
CC(NNC(C)c1ccccc1)c1ccccc1 (centres undefined)	–	96.1%	113%	107%	103%	115%	112%	113%
CN(C)c1ncnc2c1ccn2C1OC(CO)C(O)C1O (centres undefined)	–	36.3%	-7.76% (active)	37%	22.7%	84.1%	62.3%	57.3%
COc1cc(/C=C/C(=O)c2ccc(Nc3ncnc4cc(OC)c(OC)cc34)cc2)cc(OC)c1	–	109%	73%	30.8%	106%	82.9%	51.8%	105%
CCCC(=O)Oc1ccc(/C(=C(\C)c2ccccc2)c2ccc(OCCN(CC)CC)cc2)cc1	–	84.5%	34.5%	47.8%	83.2%	79.5%	73.3%	78.7%
O=c1cc(Cc2ccc([N+](=O)[O-])cc2)[nH]c(=O)[nH]1	–	103%	106%	103%	105%	106%	107%	98.3%
COc1cc(Cn2cc3c(c2)-c2oncc2CC3)cc(OC)c1OC	–	27.1%	13.2%	8.52% (active)	12.1%	3.04% (active)	-29.9% (active)	36.7%
COc1cc(C2CC(c3ccc4c(c3)OCO4)=NN2C(C)=O)cc(OC)c1OC (centres undefined)	–	26.6%	17.4%	30.9%	47.8%	30.6%	-49% (active)	60.7%
O=c1[nH]c(-c2ccccc2)nc(CN2CCCCC2)c1O	–	104%	104%	105%	100%	108%	110%	109%
CCOC(=O)C1CCNC(=O)C1=O (centres undefined)	–	108%	107%	107%	104%	109%	113%	107%
Cc1ccc(Cc2c(C=O)nc(N)[nH]c2=O)c2ccccc12	–	103%	103%	88.2%	101%	102%	107%	87.9%

SMILES	growth (T-47D breast) [%]	growth (SW-620 colon)	growth (MCF7 breast)	growth (HCT-116 colon)	growth (HCC-2998 colon)	growth (KM12 colon)	growth (MDA-MB-435 melanoma)	growth (BT-549 breast)
FC(F)(F)c1cccc(-c2cn3c(ccc4ccccc43)n2)c1	–	89.5%	41%	88%	105%	91%	100%	91.1%
CCCCC(CC)OC(=O)C(Br)CC (centres undefined)	–	114%	102%	101%	104%	101%	109%	100%
CC(C)CC1NC(C)(C)CO1 (centres undefined)	–	106%	104%	114%	102%	110%	113%	116%
CCCN=C1NC(=O)/C(=C/c2nc(-c3ccc(OC)cc3)n3ccccc23)S1	–	72.9%	77.5%	26.3%	97%	48.8%	109%	90.5%
COc1cc2c(cc1OCCCN1CCN(CCCn3c4ccccc4c4ccccc43)CC1)N=C[C@@H]1CCCN1C2=O	–	-83.2% (active)	-72% (active)	-27.8% (active)	-86.3% (active)	-64.7% (active)	-80.5% (active)	-84.1% (active)
N[C@H]1CN(C(=O)c2cc3cc(Br)c(F)c(F)c3[nH]2)C[C@@H]1O	–	101%	89.3%	93.6%	93.3%	104%	99.2%	89.5%
CCN(CC)CCOC(=O)C(c1ccccc1)(c1ccccc1)C(C)C	86	97.3%	–	92.2%	96.9%	90.7%	90.8%	–
COc1ccc(NC(=O)CSc2nc(-c3ccc(OC)c(OC)c3)cc(-c3cc(OC)c(OC)c(OC)c3)n2)cc1	–	105%	94%	90.3%	111%	98.4%	112%	95.5%
CCOC(=O)CC(=O)OC	–	98.8%	91.5%	104%	104%	115%	110%	101%
O=C(CCl)N(C1CCCCC1)C1CCCCC1	–	113%	96.7%	101%	107%	112%	106%	97.4%
CCCOC(=O)n1cccc1	–	102%	95%	103%	104%	99.7%	110%	103%
COc1ccc(OC)c(C2OC(c3ccc4ccccc4c3O)=NN2C(C)=O)c1 (centres undefined)	–	54.5%	37.3%	55.5%	–	60.1%	8.75% (active)	84.4%
CCOC(=O)c1c(/N=C2\SC(=O)/C(=C\C(=O)OC)N2NC)sc2c1CCN(C(=O)OCC)C2	–	105%	98.7%	95%	92.5%	99.1%	101%	91.7%
COc1ccc(CNCCCN2C(=O)c3ccc4c5c(ccc(c35)C2=O)C(=O)N(CCCNCCCCNCCCN)C4=O)c(OC)c1OC	–	10.8%	-19.7% (active)	6.94% (active)	-3.52% (active)	21.2%	–	60.4%
C1=Cc2ccccc2N(c2nnc(-c3ccccc3)o2)c2ccccc21	–	99.9%	87.6%	66.6%	121%	92.3%	87.9%	–
CCOC(=O)C1=C(C)NC(C)=C(C(=O)OCC)C1(C)C	–	117%	98.9%	100%	108%	118%	116%	93.6%
